From PubChem BioAssay
Only some compounds are listed: those with a hit (about 17% of all), similar ones and a draw of the others.
TDP1 block: TDP1 (human) enzyme inhibition; recombinant TDP1, AlphaScreen DNA substrate cleavage; Potency, µM (doses to about 130 µM), for inactives: at the top dose activity change, negative = inhibition, usual class: inhibitors; AID 485290; Q9NUW8; 0.28% of 350,000 active; note: % is set by controls: 0 for no effect and ±100 for the full control effect; nearly all actives have a fitted effect of over 40% in size
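Tdp1 1 nM final; 15 min RT w/ cpd; substrate 15 nM, 5 min; beads 10 ug/ml, 10 min; AlphaScreen read. Neg ctrl: no enzyme.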
DT40 TDP1 CPT: DT40-hTDP1 cell growth loss with CPT; chicken DT40 Tdp1-/-;hTDP1 cells + 20 nM CPT, ATP luminescence, 48 h; Potency, µM (doses to about 46.2 µM), inactives show at the top dose activity change, negative = growth inhibition, usual class: inhibitors; 12% of 420,000 active; note: % is set by controls: 0 for no effect and ±100 for the full control effect; nearly all actives have a fitted effect of over 55% in size
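Chicken DT40 Tdp1-/- cells stably complemented with human TDP1 were seeded at 400 cells/well in medium containing 20 nM camptothecin, exposed to pin-transferred compounds, and grown at 37 °C for at least 48 hr. Viability was read as ATP luminescence.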
ClpP mod: qHTS Assay for Activators of ClpP. purified B. subtilis ClpP, FRET peptide cleavage, 20 min. Potency, µM (titrated, usually from 57.5 µM), for inactives: at the highest dose activity change, negative = active. 1.9% of 340,000 active. AID 651965, 2013; active = well fitted falling curve with a large enough effect; inconclusive = small, poorly fitted or top-dose-only effect; inactive = no such curve, though single readings can be large or run the other way; note: the source files actives as falling curves though it sought activators and does not explain the sign; nearly all actives have a fitted effect of over 65% in size
Target sequence (P80244 whole entry, looked up): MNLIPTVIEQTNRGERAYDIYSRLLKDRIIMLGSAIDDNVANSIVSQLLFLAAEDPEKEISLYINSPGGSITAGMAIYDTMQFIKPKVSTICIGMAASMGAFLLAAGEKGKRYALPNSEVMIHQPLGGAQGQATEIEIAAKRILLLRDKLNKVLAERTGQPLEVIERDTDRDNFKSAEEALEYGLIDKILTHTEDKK
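FRET quenching reversal measured ClpP activation: 10 microg/mL B. subtilis ClpP at pH 8 with the FRET-FV decapeptide, read at 430 nm after 320 nm excitation. The 20-min minus 0-min signal was scaled between DMSO/no-enzyme wells and ADEP (5.8 microM final).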
TDP1 cell noCPT: qHTS for Inhibitors of human tyrosyl-DNA phosphodiesterase 1 (TDP1): qHTS in cells in absence of CPT. 15% of 420,000 active. DT40 Tdp1-/- hTDP1 cells, no CPT, ATP luminescence, 48 h. Potency, µM (doses to about 46.2 µM), for inactives: at the top dose activity change, negative = growth inhibition, hits mostly inhibitors; note: % is set by controls: 0 for no effect and ±100 for the full control effect; nearly all actives have a fitted effect of over 55% in size
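Luminescent ATP content (CellTiter-Glo) served as the growth readout. Knockout chicken DT40 cells expressing human TDP1 were exposed to compounds without camptothecin for a minimum 48 hr at 37 °C.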
The depositor's hits bear a star; ? = inconclusive; / = not tested or not shown; [ ] = dose if it differs, or a comment. Unless noted, calls come from the whole dose curve; as a rule, active = well fitted curve in the direction sought with a large enough effect; inconclusive = small, poorly fitted or top-dose-only effect, or another doubt; inactive = no such curve, though single readings can be large; an effect the other way counts as inactive or inconclusive. Potency is the fitted concentration of half-maximal effect.

SMILES | TDP1 block | DT40 TDP1 CPT | ClpP mod | TDP1 cell noCPT
Cc1c(C(=O)NCC2(N3CCOCC3)CCCCC2)cnn1-c1nccc(-c2ccccc2F)n1 | / | -7.8%[9.04 µM] | / | ?
COc1ccc(S(N)(=O)=O)cc1C(=O)N(C)CC(=O)Nc1ccc(N2CCOCC2)cc1 | 0.2% | -11.4% | -1.2% | 1.9%
O=C(CSc1nc2ccccc2c(=O)[nH]1)c1cccs1 | 8.3% | 8.2µM* | -1.1% | 16.4µM*
CCc1ccccc1NC(=O)C(NS(=O)(=O)c1ccc2c(c1)CCC(=O)N2)c1ccccc1 (stereo not given) | 0.0% | -29.4% | 1.5% | ?
O=C(COC(=O)c1ccc(Br)o1)Nc1ccc(N2CCOCC2)cc1 | -0.5% | -7.7% | 2.2% | 0.3%
COc1ccc(C(C)=O)cc1CSc1nnc(C)s1 | 7.7% | -16.6% | -0.3% | -8.4%
COc1cccc(CN(C(=O)c2oc3cc(C)ccc3c2C)C2CCS(=O)(=O)C2)c1 (stereo not given) | 7.4% | ? | -3.2% | 18.4µM*
Cc1ccc(C)c(NC(=O)c2cc(S(=O)(=O)N3CCOCC3)cn2C)c1 | / | 14.6µM* | -3.1% | -23.9%
O=C(Nc1ccc(Br)cn1)c1ccc(Br)s1 | / | ? | / | 25.9µM*
CCOC(=O)C1(C)CCCN1C(=O)c1ccc(OC)c(F)c1 (stereo not given) | / | 6.4% | -3.9% | -8.3%
CCOC(=O)c1c(NC(=O)CSc2nnc(-c3ccccc3)n2CC)sc(C(C)=O)c1C | 2.1% | ? | -0.5% | ?
Clc1ccc(-[n+]2c(-c3cccc(Br)c3)[nH]c3nc4ccccc4nc32)cc1 | 2.8% | ? | / | 25.9µM*
CCN(CC)S(=O)(=O)c1cc(NC(=O)c2ccc(-n3cncn3)c([N+](=O)[O-])c2)ccc1C | 5.5% | ? | -1.7% | 23.1µM*
Cc1cc(C(=O)NC2CC(C)(C)Cc3c2cnn3-c2ccccc2C)c(C)o1 (stereo not given) | 4.8%[56.1 µM] | ? | 0.5% | -27.6%
COc1ccc(/C=C/C(=O)Nc2ccc3nc4c(c(Nc5ccc(OC)c(OC)c5)c3c2)CCCC4)cc1 | 11.8% | 3.66µM* | -0.1% | 4.61µM*
Cc1cccc(NC(=O)COc2cccc3c2CCN(C)C3=O)c1C | 8.9% | ? | / | ?
CC(C)C1C(=O)N(Cc2cn(CCC3OCCO3)nn2)CCS(=O)(=O)N1Cc1ccc(-c2cccc(CO)c2)cc1 (stereo not given) | / | ? | 2.0% | 23.1µM*
CSCCC(NC(=O)c1ccccc1)C(=O)N1CCN(C(c2ccccc2)c2ccccc2)CC1 (stereo not given) | 4.0% | ? | -1.3% | ?
COc1ccc2c(c1)[C@H]1[C@H](CO2)[C@H](c2ccccc2)[C@]2(C)C(=O)Nc3ccc(C)cc3C(=O)N12 | 5.2% | ? | -29.2% | ?
CC(C)(C)Cc1c(-c2ccc(Cl)cc2)nc2ccc(Cl)cn12 | / | ? | -11.7% | ?
COc1ccc(C(=O)CSC(=S)N2CCCCC2)cc1 | / | ? | 0.4% | ?
COC(=O)c1ccccc1NC(=O)N[C@@H](C)C(=O)OC | 4.9% | 1.6% | 28.2µM* | -5.3%
Clc1cccc(-c2cc3nc(NCCOc4ccccc4)ccn3n2)c1 | / | -2.3% | 4.2% | -5.2%
CCCCNCCOCCOc1ccc(Cl)cc1Br | -7.1% | 20.6µM* | -0.9% | 32.6µM*
CCc1cccc(NC(=O)Cn2c(C(=O)OC)cc3sc(Cl)cc32)c1 | 2.0% | ? | -1.3% | ?
SMILES | TDP1 block | DT40 TDP1 CPT | ClpP mod | TDP1 cell noCPT
COc1ccc2cc(C3CC=C(CO)CN3S(=O)(=O)c3ccccc3[N+](=O)[O-])n(C(=O)OC(C)(C)C)c2c1 (stereo not given) | / | 23.1µM* | -0.6% | 20.6µM*
Cc1nc(-c2ccc(Cl)cc2)sc1CCNC(=O)c1ccc(C(F)(F)F)cc1 | 5.3% | 8.2µM* | -41.0% | 11.6µM*
CCC(=O)N1CCc2cc(S(=O)(=O)NCCC(=O)NCc3ccc(C)cc3)ccc21 | 2.3% | 20.6µM* | -6.1% | ?
COc1cc2c(cc1OC)C(=O)C(Br)CC2 (stereo not given) | / | 3.66µM* | -16.8% | 4.61µM*
COc1ccc(-c2cc(C(=O)Nc3ccc(O)cc3)c3ccccc3n2)cc1OC | 5.2% | 10.3µM* | -1.4% | 1.46µM*
O=C(c1n[nH]c2ccccc12)N1CCCCC1 | 0.0% | -0.3% | 1.5% | -5.3%
Cc1cccc(NC(=O)c2ccc(C(=O)c3ccccc3)o2)c1 | 3.6% | ? | 22.4µM* | ?
CCOC(=O)c1[nH]c(C)c(C(=O)NC(CC)Cc2ccccc2)c1C (stereo not given) | 5.7% | ? | 1.7% | 16.4µM*
O=c1c2sc3ccccc3c2n(Cc2ccccc2Cl)c(=O)n1Cc1ccccc1 | 0.0% | -17.9% | -14.8% | -23.2%
COc1ccc(NC(=O)CCc2c(C)nc3c(-c4ccccc4)c(C)nn3c2C)cc1Cl | 8.1% | ? | 25.3% | ?
CN(c1ccccc1)S(=O)(=O)c1cccc(NC(=O)C2=NN(c3ccccc3)C(=O)CC2)c1 | 4.0% | ? | -15.1% | 13µM*
COc1ccc(OC)c(C=C2CCc3ccccc3C2=O)c1 | / | 20.6µM* | 0.4% | ?
COc1ccccc1CNC(=O)c1cc(-c2ccccc2)nn1CC1CC(c2cccnc2)=NO1 (stereo not given) | / | ? | -0.4% | ?
CC1(C)CC=C(O[Si](C)(c2ccccc2)c2ccccc2)CC1 | 6.9% | / | / | /
Cc1cccc(S(=O)(=O)Nc2nc3ccccc3nc2NCC2CCCO2)c1 (stereo not given) | 1.3% | -10.4% | 4.0% | 2.3%
COc1cc(CNCCNC(=O)c2nonc2N)ccc1OCc1ccc(Cl)cc1 | -2.4% | ? | -0.2% | 20.6µM*
O=C1C(CSCc2ccccc2)NC(=S)N1c1ccccc1 (stereo not given) | 8.4% | 2.91µM* | -0.2% | 4.61µM*
CC(O)CNc1nc2ccccc2n1-c1ncnc2sc3c(c12)CCC3 (stereo not given) | 5.1% | 16.4µM* | 1.3% | 29.1µM*
Cc1cccc(NC(=S)N(CCCN2CCOCC2)Cc2cn(C)c3ccccc23)c1 | 2.6% | 18.4µM* | -2.8% | ?
Cc1ccc(C)c(OCc2cc(C(=O)N3CCc4sccc4C3)no2)c1 | -7.2% | 16.4µM* | -3.5% | 23.1µM*
O=C(CCS(=O)(=O)c1ccc(F)cc1)Nc1nc(-c2ccncc2)cs1 | 6.1% | 13µM* | -0.1% | 9.2µM*
COC(=O)[C@H](C)NC(=O)Nc1ccc(Oc2ccccc2)cc1 | 5.3% | ? | 1.0% | 6.31µM*
CCC(C)NC(=O)CCCn1c(=O)c2cccn2c2ccccc21 (stereo not given) | 2.6% | -27.8% | -4.7% | -10.4%
COc1ccc([C@@H]2CC=C(C(=O)O)[C@H](c3ccc(C)cc3)N2S(=O)(=O)c2ccccc2C)cc1 | 1.5% | 7.0% | 0.9% | -25.2%
Cn1cnc([N+](=O)[O-])c1S(=O)(=O)Nc1ccccc1 | / | 16.4µM* | / | 14.6µM*
COc1cc([N+](=O)[O-])ccc1NC(=O)CSc1nc2ccccc2n1-c1ccccc1 | 2.8% | / | / | /
C=CCOc1ccc(C[C@H](N)C(=O)NC[C@H]2O[C@@H](n3ccc(N)nc3=O)[C@H](O)[C@@H]2O)cc1 | / | -23.0% | 1.1% | ?
Cn1cccc1C(=O)N1CCC[C@@]2(CCN(C(=O)Nc3cccc(C#N)c3)C2)C1 | / | -4.6% | / | -15.9%
